About 83,000 compounds went through this panel and 20% of them were active in at least one assay; those are over-represented in the sample as a whole.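 In brief: 96-well plates, 48 h treatment, single concentration, percent growth endpoint.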 Activity calls are given as the source filed them. The calls were made as follows: active = growth percent below 10; inactive = the rest.
system: SNB-19 CNS; test: NCI-60 one-dose screen, 48 h (100 = growth as untreated, 0 = no growth, -100 = all killed); details: 10 µM unless noted

SMILES	growth
O=C(CSc1nnc(-c2cc(-c3ccccc3)nc3ccccc23)o1)c1ccc(Br)cc1	93.2% (inactive)
O=c1oc2c(cc1-c1ccc([N+](=O)[O-])cc1)C(O)Oc1ccccc1-2 (stereo not given)	83.4% (inactive)
CC(C)Sc1nc(Cl)c(C#N)c(-c2ccc(F)cc2)n1	113% (inactive)
Cc1cc(C)cc(S(=O)(=O)n2ccc(-c3ccc4c(c3)CCC(C)(C)O4)n2)c1	94.6% (inactive)
CCc1nn2c(-c3ccc(Cl)cc3C)c(-c3cc(OC)c(OC)c(OC)c3)nc2s1	56.8% (inactive)
O=C(Nc1cccc(-n2cc(-c3ccncc3)c(-c3cc(O)cc(Cl)c3)n2)c1)Nc1ccc(Cl)c(Cl)c1	30.8% (inactive)
COc1ccccc1-n1c(-c2ccc(O)cc2C)cn2c3c(=O)[nH]c(=O)n(C)c3nc12	117% (inactive)
CCCCCN1C(=O)CCC1=O	101% (inactive)
O=C1NCCc2c1noc2-c1ccccc1	105% (inactive)
CCOC(=O)c1cc2oc(/C=C/c3cc(=O)c4cc(Cl)ccc4o3)cc2[nH]1	92.1% (inactive)
COc1cc(/C=C/C(=O)c2c(C)n([O-])c3ccccc3[n+]2=O)cc(OC)c1OC	50.8% (inactive)
O=C(c1ccccc1)C(CN1CCCCC1)c1ccccc1 (stereo not given)	78.5% (inactive)
c1ccc2c(-c3nc4ccccc4[nH]3)cccc2c1	52.5% (inactive)
COc1cc(/C=C/c2cc(/C=C/c3ccc(O)c(OC)c3)n(C(=O)Cc3ccccc3)n2)ccc1O	7.03% (active)
O=C1NC(=O)/C(=C/c2ccc(Cl)cc2Cl)N1	107% (inactive)
